# High-throughput results from PubChem BioAssay.
# TGFb SMAD3 inh: TGF-b pathway inhibition | HepG2 CAGA-GFP TGF-b/SMAD3 reporter, GFP fluorescence, 18 h; TGF-beta stimulated, 500 pg/mL final | Potency, µM (doses to about 46.1 µM), for the others: at the top dose activity, negative = inhibition, actives largely listed as inhibitors | 410,000 tested, 1.2% active; further: on the % scale 0 is the no-effect control and ±100 the full control effect; nearly all actives have a fitted effect of over 65% in size
#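 Per well, imaged GFP fluorescence of HEPG2 CAGA-GFP cells gives the signal; cells get compound, then TGF-beta (500 pg/mL final), 18 h at 37 degrees C; %Activity versus -TGF-beta and +DMSO controls.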
# HepG2 viability: HepG2 cytotoxicity, counter-screen for TGF-b inhibitors; HepG2 CAGA-GFP viability, ATP luminescence, 18 h; Potency, µM (series often up to 46.1 µM), for the others: top-dose activity change, negative = cytotoxicity, hits mostly cytotoxic; 410,000 tested, 0.76% active
#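 HepG2 CAGA-GFP cells (1000/well, DMEM with 1% FBS) received compound, then TGF-beta at 500 pg/mL final, and were incubated 18 hours at 37 degrees C. Viability was read by CellTiter-Glo luminescence. Media-only wells were set as complete cell-killing and DMSO as no toxicity.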
# ATXN2 expr inh: ATXN2 expression inhibition; HEK-293 ATXN2-luciferase reporter, luminescence, 24 h; Potency, µM (doses to about 57 µM), for the others: at the top dose activity change, negative = inhibition, most hits filed as inhibitors; 360,000 tested, 0.72% active; AID 1745845; further: on the % scale 0 is the no-effect control and ±100 the full control effect; nearly all actives have a fitted effect of over 55% in size
#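 qHTS (up to 57 uM final) was run with 24 h compound exposure of reporter cells at 37 °C. Each well was multiplexed: SteadyGlo luminescence measured ATXN2-luciferase expression after a fluorogenic Gly-Phe-AFC viability readout (25 uM final).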
# ATXN viability: reduces viability in counter-screen for ATXN expression inhibitors; Potency, µM (titrated, usually from 56.7 µM), most hits filed as cytotoxic; 400,000 tested, 0.49% active; S2 cells (HEK-293 line with an ATXN2-luciferase reporter) viability, CellTiter-Fluor protease fluorescence, 24 h; further: nearly all actives have a fitted effect of over 40% in size
# The depositor's hits bear a star; i = inactive; ? = inconclusive; · = not tested or not shown; ! = repeats disagree; [ ] = remark or other dose. This is a sample that favours compounds with a hit; in the whole collection about 2.3% have one here. The call rests on the fitted dose curve; in most records, active means well fitted curve in the direction sought with a large enough effect; inconclusive means small, poorly fitted or top-dose-only effect, or another doubt; inactive means no such curve, though single readings can be large; an effect the other way counts as inactive or inconclusive. Potency means the concentration at half of the fitted maximal effect.
SMILES,TGFb SMAD3 inh,HepG2 viability,ATXN2 expr inh,ATXN viability
COc1ccc(-c2cc(C3C4C=CCCC4(C)C(=O)N3Cc3ccccc3)ccc2F)cc1OC (stereo not drawn),?,-16%,·,·
O=C(COC(=O)C12CC3CC(CC(Br)(C3)C1)C2)NCc1ccco1,-15%,2%,·,·
Cc1ccc2[nH]c3c(c2c1)CN(C(=O)CC1(c2ccccc2)CC(=O)N(Cc2cccnc2)C1=O)CC3 (stereo not drawn),·,·,·,i
C[C@@H]1C(c2cccc(Cl)c2)=NN(c2ccccc2)[C@H]1C(=O)N1CCOC1=O,20µM*,-48%,-6%,·
Nc1nc(Nc2ccccc2)nc(NCc2ccccc2)c1[N+](=O)[O-],-20%,-14%,-18%,?
O=[N+]([O-])c1ccc2c(c1)C=C/C2=C\c1ccc(C=S)cc1,-1%,-2%,·,·
CC(=O)c1ccc(F)c(-c2cc(C)cc3c2OC(CNC(=O)Cc2ccc4c(c2)OCO4)C3)c1 (stereo not drawn),·,·,·,i
Cc1ccc(-c2n[nH]c3c2C(c2cccc(O)c2)N(c2ccc(C(=O)O)cc2)C3=O)cc1 (stereo not drawn),?,15%,14%,i
Cc1ccc(-c2csc3ncnc(Sc4nnc(CN5CCCCCC5=O)o4)c23)cc1,0%,-100%,28µM*,·
CC(C)N1CCc2c(sc(NC(=O)c3ccco3)c2C(N)=O)C1,0%,8%,5%,i
COc1ccc(Cl)cc1Nc1sc(C(=O)c2ccccc2)c(N)c1C(=O)Nc1ccccc1,16µM*,-33%,-10%,?
Cc1ccc(F)c(C2C3C=CCCC3(C)C(=O)N2Cc2ccccc2)c1 (stereo not drawn),?,-6%,·,·
COc1cc(C#Cc2c(-c3cncn3C)n(C)c3ccc(-c4ccc(OC)nc4)cc23)cc(OC)c1,?,-30%,28µM*,?
COc1ccc(OC)c(-c2cc(Cl)c3c(c2)CC(CNC(=O)c2cccnc2SC)O3)c1 (stereo not drawn),·,·,·,i
COc1ccc(/C=N\NC(=O)c2ccc([N+](=O)[O-])cc2)cc1COc1c(F)c(F)cc(F)c1F,0.35µM*,-50%,-27%,i
COc1cc(C(=O)NS(=O)(=O)c2ccccc2C)ccc1Cc1cn(C)c2ccc(NC(=O)OC3CCCC3)cc12,·,·,39µM*,i
CCn1c(=O)c(C(=O)CN2CCCc3ccccc32)c(N)n(Cc2ccccc2)c1=O,11µM*!,-18%,-2%,i
O=C(Nc1cnn(C23CC4CC(CC(C4)C2)C3)c1)c1cnn2c(C(F)(F)F)cc(-c3ccco3)nc12,-2%,0%,22µM*,?
Cc1cccc(OCC(=O)Nc2cc(-c3nc4cc(Cl)ccc4o3)ccc2C)c1,?,-10%,·,·
O=C(CC1OC(=O)c2ccccc21)Nc1ccc(Cl)c(S(=O)(=O)N2CCCCC2)c1 (stereo not drawn),0%,8.9µM*,-5%,i
COc1ccc(-c2csc3ncnc(Sc4nnnn4C)c23)cc1,18µM*,-69%,20µM*,?
O=C(Nc1nc(-c2ccc(Cl)cc2)cs1)NC1CCCCC1,11µM*,-35%,-10%,i
COC(=O)c1ccc2c(=O)n(CCCCCC(=O)NC(C)C)c(=O)[nH]c2c1,25µM*!,-23%,-22%,i
COc1ccc(NC(=O)C2CC23CCN(Cc2cccc4ncccc24)CC3)cc1Cl (stereo not drawn),·,·,·,i
O=C1C(=C(c2ccccc2)N2CCOCC2)Cc2ccccc21,3.2µM*,8.9µM*,·,?
SMILES,TGFb SMAD3 inh,HepG2 viability,ATXN2 expr inh,ATXN viability
COC(=O)c1ccc(CN2CCC3(CCC(CNC(=O)c4ccccc4)O3)CC2)cc1 (stereo not drawn),·,·,·,i
Fc1ccc(Nc2nc3nonc3nc2Nc2cccc(C(F)(F)F)c2)cc1,0.71µM*,-109%,·,·
C[N+]1(C)[C@@H]2C[C@@H](OC(=O)C(O)(c3cccs3)c3cccs3)C[C@H]1[C@@H]1O[C@@H]12,·,·,3%,·
CCC1CN(CCNC(=O)c2ccc(N3CCOCC3)cc2)Cc2cc(OC)ccc2O1 (stereo not drawn),·,·,·,i
OCc1ccccc1O[C@@H]1O[C@H](CO)[C@H](O)[C@H](O)[C@H]1O,·,·,-1%,·
Cc1ccccc1NC(=O)c1sc2nc(-c3ccncc3)ccc2c1N,2%,-39%,20µM*,i
Cc1c(Cl)cccc1NC(=O)CC(c1ccc(F)cc1)N1Cc2ccccc2C1=O (stereo not drawn),18µM*,-28%,·,·
Cc1ccc(S(=O)(=O)N2C[C@H]3n4c(=O)ccc(=O)n4C[C@H](OC(=O)NCc4ccccc4)[C@@]3(O)C2)cc1,-7%,6%,0%,?
COc1ccc(CC(N)c2csc(NC(=O)Nc3ccc(F)cc3)n2)cc1 (stereo not drawn),11µM*,18µM*,-32%,i
Cc1ccc(/C=C2\SC(=S)N(CCCC(=O)NC3CCCC3)C2=O)cc1,9%,-18%,13µM*,i
COc1cc(/C=C2\COC/C(=C\c3ccc(O)c(OC)c3)C2=O)ccc1O,6.3µM*,-23%,?,·
OC(c1ccc(F)cc1)c1ncc(-c2ccc(Oc3ccccc3)cc2)[nH]1 (stereo not drawn),?,16µM*,-15%,?
COc1ccc(OC)c(Nc2nc(NCc3ccco3)c3ccccc3n2)c1,?,-53%,32µM*,·
NC(=O)c1c(NC(=O)c2ccc([N+](=O)[O-])o2)sc2c1CCCC2,?,-25%,-15%,i
CCC1CSC(Nc2ccc(C(=O)/C=C/c3cccc(C)c3)cc2)=N1 (stereo not drawn),18µM*,-101%,-20%,i
CS(=O)(=O)c1ccc(-c2cccc3c2OC(CNC(=O)c2cc(C4CC4)[nH]n2)C3)cc1 (stereo not drawn),·,·,·,i
Cc1c(N)cccc1C(F)(F)F,·,·,22%,i
S=c1[nH]nc(-c2cc(-c3ccccc3)n[nH]2)n1/N=C/C(Br)=C/c1ccccc1,11µM*,-27%,?,30µM*
O=C(Nc1ncccn1)c1ccc([N+](=O)[O-])o1,?,-47%,-17%,i
COc1ccc(CN2CSC(=S)N(Cc3ccccc3)C2)cc1,13µM*,11µM*,·,7.1µM*
Cc1cc(Cl)nc2nc(Cl)ccc12,41%,11%,·,·
O=C1O[C@H]2[C@H](O)[C@@H]1OC(O)[C@H]2O (stereo partly drawn),·,·,·,i
C=Cc1ccc(Cn2c(C(=O)O)c(CNCCc3ccccc3)c3ccc(C)cc32)cc1,?,-111%,?,22µM*
O=C(CCl)N1N=C(c2ccco2)CC1c1ccco1 (stereo not drawn),11µM*,-85%,-15%,i
NNC(=O)/C(=N/Nc1ccccc1)S(=O)(=O)c1ccc(Cl)cc1,-34%,-3%,14µM*,?
O=C1c2cccc3cccc(c23)C(=O)N1CCN1CCN(CC(O)COc2ccc3ccccc3c2)CC1 (stereo not drawn),0%,4%,?,?
C(=Nc1ccc2ccccc2n1)c1cccnc1,-4%,-14%,·,·
